Structures can show the parent of a compound that is named as a salt.

This assay has as its system PBMC-derived induced microglia-like cells (piMGLC). Description: synaptosome phagocytic index relative to DMSO control (fraction of DMSO); higher = more phagocytosis. The settings on record: concentration: 10 uM (2 uM for compounds listed in Table S2); pretreatment time: 24 h; assay time: 3 h.
As for `Cn1c(OCC2CCC(C(F)(F)F)CC2)nn2c(C3CCOCC3)ncc2c1=O` (stereo unspecified), the synaptosome phagocytic index is 0.831.

For the compound `CCN(C(=O)c1c(O)c2c(Cl)cccc2n(C)c1=O)c1ccccc1` [Laquinimod], the synaptosome phagocytic index is 0.888.

Consider `CC(C)Cc1ccc(C(C)C(=O)O)cc1` (stereo unspecified) [Ibuprofen], for which the synaptosome phagocytic index was found to be 0.74.

As for `Cc1ccc(-c2ncn(-c3ccc(Nc4nccc(-c5cccc(N6CCOCC6)c5)n4)cc3)n2)cn1`, the synaptosome phagocytic index amounted to 0.167.

Turning to `CN1CCN(c2cc(-c3ccncc3)c(-c3ccc4ccccc4c3)nn2)CC1`, the synaptosome phagocytic index was determined as 0.903.

In the case of `COC(=O)C1=C(C)NC(C)=C(C(=O)OCCN(C)Cc2ccccc2)C1c1cccc([N+](=O)[O-])c1` (stereo unspecified) [Nicardipine_(hydrochloride)], the synaptosome phagocytic index came to 0.627.

In the case of `CC[C@H](CO)Nc1nc(NCc2ccccc2)c2ncn(C(C)C)c2n1` [Seliciclib], the synaptosome phagocytic index was found to be 0.569.

Take `CN(C)CCC[C@@]1(c2ccc(F)cc2)OCc2cc(C#N)ccc21` [Escitalopram_(oxalate)]: the synaptosome phagocytic index came to 0.946.

For the compound `COc1ncccc1-c1cnn2ccc(N3CCN(C(=O)OC(C)C)CC3)nc12`, the synaptosome phagocytic index is 0.708.

For `O=C(CCCN1CCC(O)(c2ccc(Cl)cc2)CC1)c1ccc(F)cc1` [Haloperidol], the synaptosome phagocytic index was determined as 1.05.

As to `C[C@@H](O[C@H]1OCCN(Cc2n[nH]c(=O)[nH]2)[C@H]1c1ccc(F)cc1)c1cc(C(F)(F)F)cc(C(F)(F)F)c1` [Aprepitant], the synaptosome phagocytic index amounted to 1.02.

For the compound `Oc1c(I)cc(Cl)c2cccnc12` [Clioquinol], the synaptosome phagocytic index stood at 0.393.

For `CN1C(=O)C(Cc2c[nH]c3ccccc23)NC1=S` (stereo unspecified) [Necrostatin-1], the synaptosome phagocytic index amounted to 0.88.

Regarding `O=C(O)Cc1ccccc1Nc1c(Cl)cccc1Cl` [Diclofenac_(Sodium)], the synaptosome phagocytic index came out at 0.856.

As for `O=C1c2cccc3c2[C@H](CCC3)CN1[C@@H]1CN2CCC1CC2` [Palonosetron_(Hydrochloride)], the synaptosome phagocytic index was found to be 0.526.

On to `N#Cc1ccc(COC[C@H]2O[C@@H](n3c(NCc4ccc(Cl)c(Cl)c4)nc4c(N)ncnc43)[C@H](O)[C@@H]2O)cc1`, for which the synaptosome phagocytic index worked out at 0.479.

For the compound `CN(C)CCc1c[nH]c2ccc(CS(=O)(=O)N3CCCC3)cc12` [Almotriptan_(malate)], the synaptosome phagocytic index was determined as 0.882.

Regarding `NNC(=O)c1ccncc1` [Isoniazid], the synaptosome phagocytic index turned out to be 1.01.

For the compound `Cc1nc2c([nH]1)-c1ccccc1N(C(=O)c1ccc(NC(=O)c3ccccc3-c3ccccc3)cc1)CC2` [Conivaptan_(hydrochloride)], the synaptosome phagocytic index was 0.827.

In the case of `Nc1nc2[nH]cc(CCc3ccc(C(=O)N[C@@H](CCC(=O)O)C(=O)O)cc3)c2c(=O)[nH]1` [Pemetrexed_(disodium_hemipenta_hydrate)], the synaptosome phagocytic index was 1.03.

Regarding `CCc1cc2c(cc1-c1cnn(CC(=O)N(C)C)c1)C(C)(C)c1[nH]c3cc(C#N)ccc3c1C2=O`, the synaptosome phagocytic index was found to be 0.394.

In the case of `NC[C@H]1CC[C@H](C(=O)O)CC1` [Tranexamic_acid], the synaptosome phagocytic index was determined as 0.927.

For the compound `Cc1ccc(NC(=O)c2ccc(CN3CCN(C)CC3)cc2)cc1Nc1nccc(-c2cccnc2)n1` [Imatinib_(Mesylate)], the synaptosome phagocytic index is 0.52.

Turning to `Cn1cc2cc(C(F)(F)c3nnc4ccc(-c5cnn(C6CC6)c5)nn34)c(F)cc2n1` [Bozitinib], the synaptosome phagocytic index came out at 0.851.

`CN(C)CCC=C1c2ccccc2CCc2ccccc21` [Amitriptyline_(hydrochloride)]: the synaptosome phagocytic index was found to be 0.997.

On to `S=c1nc[nH]c2nc[nH]c12` [6-Mercaptopurine], for which the synaptosome phagocytic index was 0.669.

For the compound `OC(Cn1cncn1)(Cn1cncn1)c1ccc(F)cc1F` [Fluconazole], the synaptosome phagocytic index is 0.902.

Take `O=C1NC(=O)C(c2ccccc2)(c2ccccc2)N1` [Phenytoin]: the synaptosome phagocytic index came out at 1.12.

As for `CC(C)[C@H]1C(=O)N[C@@H](CCCNC(=N)N)C(=O)NCC(=O)N[C@@H](CC(=O)O)C(=O)N[C@H](Cc2ccccc2)C(=O)N1C` [Cilengitide], the synaptosome phagocytic index worked out at 1.09.

For the compound `Cc1cc(NC(=O)Cc2ccc(F)c(Cl)c2)n(C2CCCCC2)n1`, the synaptosome phagocytic index was 0.77.

For the compound `CC/C(=C(/CC)c1ccc(O)cc1)c1ccc(O)cc1` [Diethylstilbestrol], the synaptosome phagocytic index amounted to 0.638.

Turning to `CC(=O)c1c(C)c2cnc(Nc3ccc(N4CCNCC4)cn3)nc2n(C2CCCC2)c1=O` [Palbociclib_(isethionate)], the synaptosome phagocytic index came out at 0.421.

Consider `CCc1cccc2c3c([nH]c12)C(CC)(CC(=O)O)OCC3` (stereo unspecified) [Etodolac], for which the synaptosome phagocytic index stood at 1.01.

As for `NC(=O)OCC(COC(N)=O)c1ccccc1` [Felbamate], the synaptosome phagocytic index worked out at 0.618.

Take `CC1(C)S[C@@H]2[C@H](NC(=O)[C@H](N)c3ccc(O)cc3)C(=O)N2[C@H]1C(=O)O` [Amoxicillin_(trihydrate)]: the synaptosome phagocytic index worked out at 0.942.

In the case of `CC[C@]1(O)C[C@H]2CN(CCc3c([nH]c4ccccc34)[C@@](C(=O)OC)(c3cc4c(cc3OC)N(C=O)[C@H]3[C@@](O)(C(=O)OC)[C@H](OC(C)=O)[C@]5(CC)C=CCN6CC[C@]43[C@@H]65)C2)C1` [Vincristine_(sulfate)], the synaptosome phagocytic index was determined as 1.04.

The values above are taken from the supplement of paper PMC12339681.
